Results taken from PubChem BioAssay AID624094 (National Center for Advancing Translational Sciences (NCATS), 2012).
Records with an inconclusive call do not appear. A number with no mark means an inactive call. The source made the active and inactive calls. The call rests on the fitted dose curve; in most records, active means well fitted inhibition curve with a large enough effect; inconclusive means small, poorly fitted or top-dose-only effect; inactive means flat fitted curve, though single readings scatter.

Target: Dual specificity protein kinase CLK4 (Homo sapiens) (UniProt Q9HAZ1)
Experiment: Confirmation Assay for Inhibitors of Clk4 (Kinase-Glo Assay): KU probe
Conditions: recombinant Clk4, Kinase-Glo ATP luminescence; series mostly up to 76.9 µM; activity, negative = inhibition: at the top concentration
Method in brief: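 RS repeat peptide (100 uM) and ATP (1 uM) phosphorylated by 25 nM Clk4 (final) in Tris pH 7.5 with MgCl2, EGTA, DTT and Triton X-100. After 4.5 h at room temperature, remaining ATP read as Kinase-Glo luminescence.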

Sequence of Dual specificity protein kinase CLK4 (Homo sapiens) (Q9HAZ1 whole entry, looked up): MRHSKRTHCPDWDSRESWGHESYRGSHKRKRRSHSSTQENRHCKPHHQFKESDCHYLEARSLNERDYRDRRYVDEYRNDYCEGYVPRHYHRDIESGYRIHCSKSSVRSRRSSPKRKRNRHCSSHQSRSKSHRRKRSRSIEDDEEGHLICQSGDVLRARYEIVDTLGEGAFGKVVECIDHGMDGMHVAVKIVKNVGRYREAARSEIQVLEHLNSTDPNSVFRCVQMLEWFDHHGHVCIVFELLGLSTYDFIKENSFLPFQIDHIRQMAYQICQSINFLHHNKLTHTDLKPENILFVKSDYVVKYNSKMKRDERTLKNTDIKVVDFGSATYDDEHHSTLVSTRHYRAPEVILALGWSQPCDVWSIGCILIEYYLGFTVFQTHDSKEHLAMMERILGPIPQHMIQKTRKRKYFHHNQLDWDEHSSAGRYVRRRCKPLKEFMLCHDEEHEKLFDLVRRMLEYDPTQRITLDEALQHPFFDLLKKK

| SMILES | Potency | activity, negative = inhibition [%] |
| --- | --- | --- |
| Brc1cc(Br)cc(CNc2nccc(-c3ccc4c(c3)OCO4)n2)c1 | 0.0368 µM (active) |  |
| CC(=O)c1ccc(-c2ccc3ncnc(NCc4ccc(C)o4)c3c2)o1 | 0.13 µM (active) |  |
| c1cncc(CNc2cc(-c3ccc4c(c3)OCO4)ncn2)c1 | 6.54 µM (active) |  |
| COc1cccc(-c2ccnc(NCc3ccc(Cl)cc3)n2)c1 | 5.82 µM (active) |  |
| FC(F)(F)c1cccc(Nc2nccc(-c3ccc4c(c3)OCO4)n2)c1 | 0.0654 µM (active) |  |
| Nc1ncnc2c1c(I)cn2C1OC(CO)C(O)C1O (stereo not drawn) | 0.0116 µM (active) |  |
| CN(C)c1ccc(-c2nccc(NCc3cccs3)n2)cc1 | 9.23 µM (active) |  |
| c1cncc(CNc2ccnc(-c3ccc4ccccc4c3)n2)c1 | 14.6 µM (active) |  |
| c1cncc(CNc2nccc(-c3ccc4cn[nH]c4c3)n2)c1 | 0.0412 µM (active) |  |
| Cc1noc(C)c1-c1ncccn1 |  | -5.28 |
| Brc1ccc(CNc2nccc(-c3ccc4c(c3)OCO4)n2)cc1Br | 0.0823 µM (active) |  |
| c1cc(-c2ccoc2)nc(-c2ccoc2)n1 | 5.82 µM (active) |  |
| Brc1cc(Br)cc(CNc2ccnc(-c3ccc4c(c3)OCO4)n2)c1 | 5.82 µM (active) |  |
| O=[N+]([O-])c1cc(Nc2nccc(-c3ccc4c(c3)OCO4)n2)cc(C(F)(F)F)c1 | 0.104 µM (active) |  |
| O=C(O)c1ccc(-c2ccc3ncnc(NCC4CCCO4)c3c2)o1 (stereo not drawn) | 0.654 µM (active) |  |
| c1nc(NC[C@@H]2CCCO2)c2cc(-c3ccc4c(c3)OCO4)ccc2n1 | 0.0292 µM (active) |  |
| Clc1ccc(CNc2ncncc2-c2ccc3c(c2)OCO3)cc1Cl | 0.582 µM (active) |  |
| COc1cccc(-c2ncccn2)c1 | 14.6 µM (active) |  |
| COc1ccc(CNc2ccnc(-c3cccc(C#N)c3)n2)cc1 | 9.23 µM (active) |  |
| Clc1cncc(CNc2ccnc(-c3ccc4c(c3)OCO4)n2)c1 | 16.4 µM (active) |  |
| Cc1noc(C)c1-c1nccc(NCc2ccc(Cl)c(Cl)c2)n1 |  | -4.48 |
| Clc1ccc(CNc2nccc(-c3ccc4c(c3)OCO4)n2)cc1Cl | 0.0412 µM (active) |  |
| Clc1cc(Cl)cc(CNc2ccnc(-c3ccc4c(c3)OCO4)n2)c1 | 4.12 µM (active) |  |
| Clc1cc(Cl)cc(CNc2cc(-c3ccc4c(c3)OCO4)ncn2)c1 | 1.64 µM (active) |  |
| O=C(Nc1ccnc(-c2ccc3c(c2)OCO3)n1)c1cnc(Cl)c(Cl)c1 |  | -17.8 |
| COc1cccc(-c2nccc(NCc3ccc(Cl)cc3)n2)c1 | 13 µM (active) |  |
| Fc1cc(CNc2ccnc(-c3ccc4c(c3)OCO4)n2)cc(F)c1F | 23.2 µM (active) |  |
| Cc1ccc(CNc2ccnc(-c3ccc(N(C)C)cc3)n2)cc1 |  | 3.14 |
